Hits are enriched below; roughly 1.1% of the tested compounds scored in any of these assays.
HTR5A inv ctr = HTR5A inverse agonists in luminescence cell assay, primary screen, counter-screen for OPRM1-OPRD1 heterodimer inverse agonist project, full-deck HTS | AID 504634, 2011 | inhibition, % at 9.3 µM | HTR5A cell line, inverse agonism | 5-hydroxytryptamine receptor 5A (Homo sapiens), P47898 | 0.083% of 340,000 active; in the data active = inhibition mostly above about 23%, no sharp cut-off; inactive = mostly below about 18%;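 also: 0% = cells with DMSO and 100% = no-cell wells with DMSO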
Target sequence (P47898 whole entry, looked up): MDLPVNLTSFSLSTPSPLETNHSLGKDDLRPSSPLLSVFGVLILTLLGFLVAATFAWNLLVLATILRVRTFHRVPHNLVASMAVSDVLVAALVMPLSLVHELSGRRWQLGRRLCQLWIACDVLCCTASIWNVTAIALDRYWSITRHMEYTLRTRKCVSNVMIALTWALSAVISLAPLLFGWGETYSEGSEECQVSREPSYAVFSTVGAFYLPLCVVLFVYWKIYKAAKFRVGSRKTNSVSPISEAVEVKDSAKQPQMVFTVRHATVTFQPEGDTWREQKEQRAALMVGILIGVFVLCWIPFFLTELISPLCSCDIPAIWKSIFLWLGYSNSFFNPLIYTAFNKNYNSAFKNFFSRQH
OPRM1-OPRD1 ag = agonists of OPRM1-OPRD1 heterodimerization, primary screen, cell-based, luminescence; activation, % at 9.3 µM; cells; Mu-type opioid receptor (Homo sapiens) + Delta-type opioid receptor (Homo sapiens), …; 0.3% of 340,000 active; in the data active = activation above about 18%;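 also: 0% = vehicle-treated cells and 100% = reference agonist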
MOR-DOR inv ag = inverse agonists of MOR-DOR heterodimerization, primary screen, cell-based, luminescence; 0.21% of 340,000 active; inhibition, % at 9.3 µM; cell-based MOR-DOR heterodimer luminescence, inverse agonism; Mu-type opioid receptor (Homo sapiens) + Delta-type opioid receptor (Homo sapiens), …; in the data active = inhibition above about 22%, passing the limit was not always enough;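 also: 0% = cells with DMSO and 100% = wells without cells with DMSO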
HTR5A ag = HTR5A agonists in luminescence cell assay, primary screen, counter-screen for OPRM1-OPRD1 heterodimer agonist project, full-deck HTS | 0.61% of 340,000 active | activation, % at 9.3 µM | AID 504692, 2011 | 5-hydroxytryptamine receptor 5A (Homo sapiens), P47898 | cell-based; in the data active = activation mostly above about 9.5%, no sharp cut-off; inactive = mostly below about 7.6%;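 also: 0% = cells with vehicle only and 100% = reference agonist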
* hit, by the source's call; i = inactive.

SMILES | HTR5A inv ctr | OPRM1-OPRD1 ag | MOR-DOR inv ag | HTR5A ag
COc1ccccc1-n1c(SCC(=O)NCC2CCCO2)nc2c([nH]c3ccccc32)c1=O (stereo unspecified) | 37.8* | -8.1 | 44.7* | -11.6
CCCCNC(=S)NNC(=O)c1cc(C2CC2)nc2ccccc12 | -3.5 | -2.2 | 11.6 | 1.0
CCOc1cc(/C=N/NC(=O)c2ccncc2)ccc1OC(=O)c1ccccc1 | 7.9 | -2.2 | 11.9 | 1.5
COc1cc(-c2csc(NC3CCCCC3)n2)cc(OC)c1OC | -26.0 | -3.6 | 19.1 | 9.7
O=C(NNC(=O)c1ccccc1[N+](=O)[O-])c1cccs1 | -7.6 | -3.3 | 15.2 | 2.8
Cc1ccc(S(=O)(=O)c2c(C)nn(C(C)(C)C)c2OC(=O)c2ccco2)cc1 | -0.6 | -1.4 | 5.8 | 11.7*
CC1CC(C)CN(C(=O)CCCNC(=O)c2ccc(Cl)cc2)C1 (stereo unspecified) | 7.7 | -1.9 | 10.1 | -2.5
COc1cc2c(cc1OC)C(c1ccc(OC)c(OC)c1OC)CC(=O)N2 (stereo unspecified) | -37.0 | -2.1 | 9.7 | 10.0*
COC(=O)c1cc(C)nc2c1C(=O)C(=O)C=C2N1CCOCC1 | -21.6 | 25.7* | -122.9 | 5.8
COC(=O)c1ccc(SCC(=O)NC2CCCC2)c([N+](=O)[O-])c1 | 1.8 | -1.6 | 8.7 | -0.5
O=C(Nc1ccc(F)c(Cl)c1)C1CCCN(C2=NS(=O)(=O)c3ccccc32)C1 (stereo unspecified) | -12.9 | -0.9 | 3.9 | 5.2
COc1ccc(C)cc1NC(=O)CSc1nnc(-c2cc3cccc(OC)c3o2)n1N | 3.5 | -2.2 | 9.3 | 12.8*
Cc1cc(C)c(C#N)c(SCC(O)CS(=O)(=O)Cc2ccccc2)n1 (stereo unspecified) | -5.0 | 0.2 | -1.3 | 12.1*
C=CCOc1ccccc1CN(C(=O)CCl)c1ccc2c(c1)OCO2 | -142.3 | 45.1* | -240.1 | 53.1*
COc1ccc(N2C(=O)C3CCCN3C2c2ccc(C)o2)cc1 (stereo unspecified) | 0.4 | -1.2 | 6.4 | -0.1
CC1=C(C(=O)Nc2cccc(C(=O)N3CCC(C(N)=O)CC3)c2)SCCO1 | -0.6 | -0.6 | 3.2 | -3.3
COCc1ccc(CN2CCCC(C(=O)Nc3ccc(-c4cccc(OC)c4)cc3)C2)o1 (stereo unspecified) | -13.1 | 3.8 | -20.5 | 11.6*
O=C(O)CCC(=O)N1CCN(Cc2ccc3c(c2)OCO3)CC1 | -43.2 | -1.6 | 7.2 | 11.7*
O=C1CC(c2ccco2)Sc2ccccc2N1 (stereo unspecified) | 4.2 | -1.8 | 8.1 | -1.1
CC1CC(=O)c2c(cc3c(-c4c(O)cc(O)c5c(O)c6c(cc45)OC(C)CC6=O)c(O)cc(O)c3c2O)O1 (stereo unspecified) | 12.6 | 81.7* | -412.3 | 16.8*
Cc1nc2ccccc2c2oc(C(=O)Nc3ccc(C(C)C)cc3)cc12 | -39.2 | 7.7 | -55.9 | 13.8*
Cn1nnc(NC(=S)NC(=O)c2cccs2)n1 | 21.2 | -6.2 | 30.6 | -8.8
CCCCNC(=O)C1CCC(CNS(=O)(=O)c2ccc(C)cc2)CC1 (stereo unspecified) | 10.0 | -1.5 | 8.0 | 1.8
COc1ccc(C(=O)OCC(=O)c2ccc(S(=O)(=O)N3CCCCC3)cc2)c(OC)c1 | 4.4 | -1.4 | 8.9 | 0.6
COCc1ccc(CN2CCCC(C(=O)Nc3ccccc3-c3ccc(OC)cc3)C2)o1 (stereo unspecified) | 24.5 | -1.1 | 5.7 | -2.4
SMILES | HTR5A inv ctr | OPRM1-OPRD1 ag | MOR-DOR inv ag | HTR5A ag
CC[C@@H](C(=O)[C@@H](C)[C@@H](O)[C@H](C)CCc1ccc(C)c(O)c1C(=O)O)[C@H]1O[C@](CC)([C@H]2CC[C@](O)(CC)[C@H](C)O2)C[C@@H]1C | -143.2 | 102.0* | i | 40.1*
CCN1CCN(C(=O)/C=C/c2ccc(C(C)C)cc2)CC1 | 3.7 | -1.6 | 8.3 | 0.8
COc1ccc(C(=O)N2CCC(n3nccc3NC(=O)C3CC3)CC2)cc1F | 16.0 | -3.9 | 12.8 | 1.0
CCN(CC)CC(=O)Nc1sc2c(c1C(=O)c1ccccc1OC)CCC2 | -28.6 | 3.5 | -16.3 | 11.2*
Cc1nc2ccccc2n1S(=O)(=O)c1ccc(S(=O)(=O)N2CCCCCC2)cc1 | -37.4 | -1.7 | 8.3 | 14.3*
CCCNC(=S)N1CCN(Cc2ccc3c(c2)OCO3)CC1 | -28.5 | 1.0 | -5.2 | 11.6*
NC(CSC(c1ccccc1)(c1ccccc1)c1cccc2ccccc12)C(=O)O (stereo unspecified) | -20.8 | 21.0* | -91.9 | 5.4

Source: PubChem BioAssay
